# HCMV inh: qHTS Assay for inhibitors of the human cytomegalovirus (HCMV). 410,000 compounds, 4.5% hits. HFF cells, HCMV-luciferase reporter, 72 h; stronger effect = lower value. AID 1259415, 2018. activity change, negative = inhibition, % at 57.5 µM; in the data active = activity change below about -60%; inconclusive = no clear call, values can overlap the other calls; inactive = above about -39%
#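 Screen run at 2 compound doses on HFFs infected with reporter HCMV, MOI 1 PFU/cell. Luciferase activity from cell lysates at 72 h post infection gave inhibition relative to buffer-only and Salinomycin wells.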
# Giardia FBPA inh: qHTS Assay for Inhibitors of Fructose-1,6-bisphosphate Aldolase from Giardia Lamblia; A8B2U2; purified Giardia FBPA; Potency, µM (series often up to 59.6 µM), for the others: at the highest dose activity, negative = inhibition, actives largely listed as inhibitors; 290,000 compounds, 0.71% hits; AID 2451, 2010; note: potency is the fitted concentration of half-maximal effect; nearly all actives have a fitted effect of over 55% in size
# Target sequence (A8B2U2 whole entry, looked up): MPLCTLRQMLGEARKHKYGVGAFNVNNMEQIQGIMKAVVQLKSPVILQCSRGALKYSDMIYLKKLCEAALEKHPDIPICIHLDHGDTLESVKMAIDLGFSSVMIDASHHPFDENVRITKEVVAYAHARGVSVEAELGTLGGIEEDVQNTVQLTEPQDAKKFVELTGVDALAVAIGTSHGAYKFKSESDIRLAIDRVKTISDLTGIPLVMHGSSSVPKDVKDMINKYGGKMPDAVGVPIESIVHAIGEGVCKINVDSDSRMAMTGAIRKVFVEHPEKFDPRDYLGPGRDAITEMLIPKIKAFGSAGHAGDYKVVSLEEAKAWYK
#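 Giardia FBPA (40 nM reagent) was preincubated 10 min at RT with compound (up to 57.5 uM final), then substrate plus GAPDH/TPI/NAD/arsenate coupling system with diaphorase/resazurin was added; resorufin fluorescence (525/598 nm) was read after 20 min.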
# Sm TGR inh: qHTS Assay for the Inhibitors of Schistosoma Mansoni Peroxiredoxins; Schistosoma mansoni thioredoxin glutathione reductase (TGR), Q962Y6; purified TGR, DTNB reduction, TNB absorbance 405 nm; Potency, µM (doses to about 114 µM), without a hit: at the highest dose activity change, negative = inhibition, most hits filed as inhibitors; 360,000 compounds, 3% hits; AID 485364, 2010; note: potency is the fitted concentration of half-maximal effect; nearly all actives have a fitted effect of over 60% in size
#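 Kinetic colorimetric format: TGR-catalysed, NADPH-driven DTNB reduction monitored via TNB absorbance. Enzyme dispensed at 20 nM; compound exposure 15 min at room temperature before reaction start.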
# Pf growth 96h: Primary qHTS for delayed death inhibitors of the malarial parasite plastid, 96 hour incubation. P. falciparum luciferase reporter growth, 96 h. Potency, µM (doses to about 28.7 µM), for inactives: at the highest dose activity change, negative = inhibition, actives largely listed as inhibitors. 320,000 compounds, 6.9% hits; note: potency is the fitted concentration of half-maximal effect
#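 Infected RBCs, 2% Hct / 0.05% parasitemia final; luciferase-reporter P. falciparum; cpd 96 h, 37 C, 5% CO2; luciferase detection reagent; luminescence.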
# Pf growth 48h: Primary qHTS for delayed death inhibitors of the malarial parasite plastid, 48 hour incubation; Potency, µM (titrated, usually from 28.7 µM), inactives show at the top dose activity change, negative = inhibition, most hits filed as inhibitors; AID 504832, 2011; P. falciparum luciferase growth in erythrocytes, 48 h; 310,000 compounds, 5.9% hits; note: potency is the fitted concentration of half-maximal effect
#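 In quantitative HTS format, infected erythrocytes bearing luciferase-reporter parasites were treated for a single generation at 37 C. Luminescence after adding detection reagent served as the growth measure.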
# Numbers without * were called inactive; ? = inconclusive; / = no result shown; + = active, no number; ! = not active in a repeat; [ ] = another dose, or the depositor's remark. Only some compounds are listed: those with a hit (about 14% of all), similar ones and a draw of the others. Unless noted, calls come from the whole dose curve; as a rule, active = well fitted curve in the direction sought with a large enough effect; inconclusive = small, poorly fitted or top-dose-only effect, or another doubt; inactive = no such curve, though single readings can be large; an effect the other way counts as inactive or inconclusive. % is set by controls: 0 for no effect and ±100 for the full control effect.
SMILES,HCMV inh,Giardia FBPA inh,Sm TGR inh,Pf growth 96h,Pf growth 48h
COc1ccccc1NS(=O)(=O)c1cccc(NC(=O)CCNC(=O)c2ccccc2OC)c1,-6,/,1%,12µM*,9.3µM*
CCCCCc1ccc2cc(C#N)ccc2n1,2,/,/,/,/
COc1ccc(CNc2ncnc3sccc23)cc1,-73*,8%,3%,-2%,-7%
O=C(CCc1c[nH]c2ccccc12)N[C@@H](Cc1c[nH]c2ccc(O)cc12)C(=O)O,-25,2%,2%,4.7µM*,3.7µM*
O=C(CCc1ccc(F)c(F)c1)NC1CCCN(Cc2ccc(Cl)cc2)C1 (stereo not drawn),-8,3%,-17%,9.3µM*,-22%
Cc1ccc(S(=O)(=O)NCCN=Cc2ccc(N(C)C)cc2)cc1,9,-10%,-29%,7.4µM*,3%
O=C(/C=C/c1ccc(S(=O)(=O)N2CCOCC2)cc1)NCc1ccc(Cl)cc1,16,7%,-2%,?,?
COCCCNC(=O)c1cnn(-c2ccccc2Cl)c1C1CCN(C(=O)OC(C)(C)C)CC1,+,/,3%,/,/
CCn1c(C(=O)NCc2ccccc2C)cc2oc3ccccc3c21,-82*,/,-5%,/,/
CCc1nnc(NS(=O)(=O)c2ccc(NC(=O)c3ccc(Cl)cc3)cc2)s1,0,9%,5%,?,?
Cn1cccc/c1=N\c1cccc[n+]1C,-74*,-3%,-6%,?,?
CC(C)(C)c1nc(NC(=O)Nc2ccccc2)sc1Br,-97*,-5%,6%,?,?
Cc1nc(-c2ccncc2)nc(NCCNc2ccc(C(F)(F)F)cn2)c1Cl,-30,0%,6%,2.3µM*,3.7µM*
Cc1cccc(N=c2oc3cc(O)ccc3cc2C(N)=O)c1,-61*,6%,-2%,2%,23%
CCC1=C(OC(=O)N(CC)CC)N2C(=O)OC(=NCC(=O)OC)[C@]2(Cc2ccccc2)[C@H]2C1=CC[C@H]1C(=O)N(c3ccccc3)C(=O)[C@H]12,-9,2%,?,9.3µM*,6.6µM*
COc1cc(/C=C/C(=O)OCC(=O)Nc2ccc3[nH]c(=O)[nH]c3c2)ccc1OC(F)F,14,/,/,/,/
N=c1n(CC(=O)c2ccc([N+](=O)[O-])cc2)c2ccccc2n1Cc1ccccc1,-83*,1%,8%,?,8.3µM*
COc1cc(-c2cc(C(=O)Nc3ccc(S(=O)(=O)Nc4ncccn4)cc3)c3ccccc3n2)cc(OC)c1OC,-25,-2%,26%,7.4µM*,?
CC1CC(C)CN(CCCNC(=O)C2CCC(=O)N2C2CCCC2)C1 (stereo not drawn),8,3%,8%,10µM*,51%
O=C(C[C@H]1C[C@H](C(=O)N2CCCCC2)[C@@]2(CCc3ccccc3)c3[nH]c4cc(-c5ccco5)ccc4c3CCN2C1=O)NCCN1CCOCC1,-101*,/,/,/,/
Cc1ccc(S(=O)(=O)NC(=O)c2cc(C)n(-c3cc(S(=O)(=O)N4CCOCC4)ccc3N3CCCC3)c2C)cc1,8,7%,-14%,4.7µM*,/
O=C(COC(=O)c1ccc([N+](=O)[O-])o1)c1ccccc1,2,-9%,-22%,?,-2%
Cc1ccc(N2C(=O)NC(=O)/C(=C/c3ccc(OC(=O)c4cccs4)cc3)C2=O)cc1,-38,-1%,35µM*,?,74%
COc1ccc(C(CNC(=O)c2cc(S(=O)(=O)N3CCCCC3)ccc2C)N2CCCC2)cc1 (stereo not drawn),2,/,/,/,/
CC(C(=O)c1ccc(-c2ccccc2)cc1)[n+]1cccc(C(N)=O)c1 (stereo not drawn),5,-1%,-22%,9.3µM*,3%
SMILES,HCMV inh,Giardia FBPA inh,Sm TGR inh,Pf growth 96h,Pf growth 48h
COc1ccc(NC(=O)C(=O)N/N=C/c2cccnc2)c(OC)c1,-25,1%,11%,?,-13%
Cc1cccc2cc(CN(Cc3cccnc3)C(=O)c3cccs3)c3nnnn3c12,/,0%,-1%[57.1 µM],4%,5%
CC(=O)NC(Cc1ccc(C)cc1)C(=O)NC1CCN(S(=O)(=O)c2ccccc2)CC1 (stereo not drawn),-5,/,-2%,3%,5%
COc1cccc(C(=O)NC(=S)Nc2ccc(N(C)C)cc2)c1,28,-5%,16µM*,-19%,143%
Cc1cc2cc(C(c3nnnn3Cc3ccco3)N3CCc4ccccc43)c(=O)[nH]c2cc1C (stereo not drawn),-22,?,?,?,0%
COc1cc(/C=C2/NC(=O)N(c3cccc(Cl)c3)C2=O)ccc1O,?,2%,-20%,?,7.4µM*
CC(NC(=O)CSC(=S)N(C)C)C12CC3CC(CC(C3)C1)C2 (stereo not drawn),?,2%,?,-22%,2%
O=S(=O)([N-]c1nc2ccccc2nc1-n1cc[n+](Cc2ccccc2)c1)c1ccccc1,102,6%,?,-6%,-25%
CCCNCC(O)Cn1c2ccccc2n2c(=O)cc(C)c(C#N)c12 (stereo not drawn),-61*,1%,-4%,12µM*,3.7µM*
O=C(CSc1nnc(-c2ccccc2F)o1)N1CCc2ccccc21,9,/,-1%,/,/
CO[C@@]12[C@H](COC(N)=O)C3=C(C(=O)C(C)=C(N)C3=O)N1C[C@@H]1N[C@@H]12,24,/,-8%,5.2µM*,13µM*
CCC(=O)NC(c1cccs1)c1ccc2cccnc2c1O (stereo not drawn),-101*,7%,0%,?,2.3µM*
COc1ccc(CNC(=O)COc2ccc(S(=O)(=O)N3CCOCC3)cc2C)cc1,-29,-1%,-4%,?,0%
N#CCCN(C(=O)CN1CCN(S(=O)(=O)c2ccc3c(c2)OCCO3)CC1)c1ccc(F)cc1,-34,/,-9%,?,?
COc1ccc(OC)c(NC2c3ncccc3C(=O)N2Cc2ccco2)c1 (stereo not drawn),-15,-9%,-6%,-9%,-8%
CN(C)/N=N\c1nc[nH]c1C(N)=O,/,-6%[21.7 µM],/,/,/
CC(=Cc1ccccc1)C(=O)c1ccccc1,-26,/,/,/,/
O=C(CCS(=O)(=O)c1ccc2c(c1)NC(=O)CS2)NCCc1ccc(Cl)cc1,-33,/,?,?,-9%
Cc1ccc(Cn2ccc(NC(=O)c3cc(C)on3)n2)cc1,28,2%,5%,/,/
CC(=O)OC1CC(OC(C)=O)[C@]2(C)C(CC(=O)[C@]3(C)C2CC[C@@]2(C)C(c4ccoc4)OC(=O)C4O[C@@]423)C1(C)C (stereo partly drawn),/,4%,/,/,/
COc1ccc2oc(-c3ccccc3)c(C(N)=O)c2c1,-22,0%,4%,29%,30%
